In PubChem BioAssay (EPA / NIEHS):
The source made the active and inactive calls. How the source made its calls: active means hit-call score of the fitted dose curve at least 0.9, where 1 is the maximum; inactive means score below 0.9.

What follows are molecules tested on X-box binding protein 1 (XBP1), XBP1 (gene 7494) (assay: LTEA_HepaRG_XBP1: Life Technologies and Expression Analysis (LTEA) Assay for X-box binding protein 1 (XBP1) using HepaRG (AID 2283540)). Settings: mRNA level, 48 h; actives raise or lower the signal.
Method: LTEA_HepaRG is a cell based, multiplexed-readout assay that uses HepaRG, a human liver cell line, with measurements taken at 48 hours after chemical dosing on a 96-well plate.LTEA_HepaRG_XBP1 is one of 102 assay component(s) measured in the LTEA HepaRG cell culture assay. It is a marker of Diseases associated with XBP1 including Major Affective Disorder 7 and Bipolar Disorder.Data from the assay component LTEA_HepaRG_XBP1 was analyzed into 1 endpoint. This assay endpoint, LTEA_HepaRG_XBP1, was analyzed with bidirectional fitting relative to DMSO as the negative control and baseline of activity. Using a type of inducible reporter, measures of mRNA induction for gain or loss-of-signal activity can be used to understand regulation of transcription factor activity. To generalize the intended target to other relatable targets, this assay endpoint is annotated to the dna binding intended target family, where the subfamily is basic leucine zipper.
A total of 1060 chemcials from the ToxCast library were tested in eight-point concentration-response experiments. Cell culture and cytotoxicity assays were conducted at Thermo Fisher Scientific's Custom Services facility (Madison, WI). A single lot of human HepaRG cells (Thermo Fisher Scientific, Frederick, MD) was used for the cell culture experiments. 96-well format collagen type I coated plates of human HepaRG cells were prepared using established methods. Briefly, cryopreserved HepaRG cells were thawed, plated at a density of approximately 100,000 cells/well in HepaRG Thaw, Plate, and General Purpose media (HPRG770, Thermo Fisher Scientific), and incubated for 48 hours. 0.5% DMSO was selected as vehicle control to balance the requisite need of DMSO in HepaRG cultures to maintain differentiation (for example, baseline metabolism, proportions of hepatocytes vs. cholangiocytes), while enabling further hepatic receptor pathway activation (for example, PXR and CAR) in response to chemical exposure. 48 hours after plating, the culture medium was replaced with HepaRG Serum-Free Incudtion Media. Cells were exposed to each test chemical in duplicate and maintained in CO2 incubators for another 48 hours. Chemical plates were thawed to room temperature and 200x concentrations of treatment groups were prepared. 8-point conentration-reponse curves were made with the highest exposure at 100 uM, followed by half-log dilutions, all in 0.5% DMSO. Each test plate contained variouse controls, induction positive controls (1mM phenobarbital), cytotoxicity positive controls ([…] aflatoxin B1), vehicle controls (0.5% DMSO), and total lysis controls (0.5% DMSO). Cell morphology images were taken using an Essen IncuCyte FLR automated microscope, with six 96-well plates imaged in about 24 minutes. Images were captured and exported and JPEG files. Spent culture media was transfered to black-well plates for the LDH assay, and remaining media was sorted at -80 C for later use. Cells were treated with RLT buffer and frozen until shipped for gene expression analysis. Total RNA was isolated from the cell suspension in 75 uL of Buffer RLT (Qiagen, Germantown, MD 20874) by Quintiles/Expression Analysis (Durham, NC) using a custom isolation procedure. Total RNA from each plate well was transferred to a preamplification plate. Fluidigm's 96.96 Dynamic ArrayTM (Fluidigm, Amsterdam, the Netherlands) technology was used for gene expression analyses by quantitative reverse transcription polymerase chain reaction (qRT-PCR, performed by Quintiles/Expression Analysis, Durham, NC)89. Standard TaqManTM Assays (Applied Biosystems/ThermoFisher Scientific, Foster City, CA) were used to assess the expression of 93 genes selected based on their selectivity and sensitivity to important hepatic receptors known to be modulated by environmental chemicals; importance in human hepatocyte functionality; and hepatotoxicity. […]

Question: `CCCCCCC(C=O)=Cc1ccccc1` was tested. Which outcome did it give?
Answer: inactive

Question: With `CC(=O)O` as the molecule, how does the outcome read?
Answer: inactive

Question: How did the outcome turn out when `C/C=C/C=C/C(=O)O` was run?
Answer: inactive

Question: For `CCc1cc(C2=C(C(=O)O)N(c3ccccc3C(F)(F)F)S(=O)(=O)c3ccccc32)cc2c1OCO2`, which outcome is on record?
Answer: inactive

Question: For `CCCCC(CC)CO` (stereo not given), which outcome is on record?
Answer: inactive

Question: How did the outcome turn out when `O=C(O)c1cccnc1` was run?
Answer: inactive

Question: Which outcome does the source give for `CC(=O)[C@@]1(O)CC[C@H]2[C@@H]3CCC4=CC(=O)CC[C@]4(C)[C@H]3CC[C@@]21C` here?
Answer: inactive

Question: How did the outcome turn out when `COc1ccc(OC(F)(F)F)cc1CN[C@H]1CCCN[C@H]1c1ccccc1` was run?
Answer: inactive

Question: For `CN(C)CCCN1c2ccccc2Sc2ccc(Cl)cc21`, which outcome is on record?
Answer: inactive

Question: For `COC(=O)CCC(=O)OC`, which outcome is on record?
Answer: inactive

Question: `CC(=O)O[C@]1(C(C)=O)CC[C@H]2[C@@H]3C=C(Cl)C4=CC(=O)[C@@H]5C[C@@H]5[C@]4(C)[C@H]3CC[C@@]21C` was tested. Which outcome did it give?
Answer: inactive

Question: With `CCCC(=O)O` as the molecule, how does the outcome read?
Answer: inactive

Question: How did the outcome turn out when `Cc1cc(SC2=C(O)C[C@@](CCc3ccc(N)cc3)(C(C)C)OC2=O)c(C(C)(C)C)cc1CO` was run?
Answer: inactive

Question: How did the outcome turn out when `CC(COCC(C)OC(=O)c1ccccc1)OC(=O)c1ccccc1` (stereo not given) was run?
Answer: inactive

Question: With `NC=O` as the molecule, how does the outcome read?
Answer: inactive

Question: Which outcome does the source give for `C#CC(O)C(CC)CCCC` (stereo not given) here?
Answer: inactive

Question: With `CC(C)(C)c1ccccc1` as the molecule, how does the outcome read?
Answer: inactive

Question: How did the outcome turn out when `O=C(Oc1ccccc1)c1cccc(C(=O)Oc2ccccc2)c1` was run?
Answer: inactive

Question: `O=C(O)CN(CC(=O)O)CC(=O)O` was tested. Which outcome did it give?
Answer: inactive

Question: With `CN(C)CCCN(C)CCCN(C)C` as the molecule, how does the outcome read?
Answer: inactive

Question: For `CC(=O)CC(c1ccccc1)c1c(O)c2ccccc2oc1=O` (stereo not given), which outcome is on record?
Answer: inactive

Question: With `O=C(O)CC(O)(CC(=O)O)C(=O)O` as the molecule, how does the outcome read?
Answer: inactive

Question: How did the outcome turn out when `CN(C)C(=O)NC1(c2ccccc2)CCN(CC[C@@]2(c3ccc(F)c(F)c3)CN(C(=O)c3ccccc3)CCO2)CC1` was run?
Answer: inactive

Question: `Cn1cnc2c1c(=O)[nH]c(=O)n2C` was tested. Which outcome did it give?
Answer: inactive

Question: `O=C(NS(=O)(=O)/C=C/c1cccs1)c1ccc(F)cc1Br` was tested. Which outcome did it give?
Answer: inactive

Question: `O=[Si]=O` was tested. Which outcome did it give?
Answer: inactive

Question: How did the outcome turn out when `CC(C)COC(=O)CCCCC(=O)OCC(C)C` was run?
Answer: inactive

Question: With `CC1=C(C)S(=O)(=O)CCS1(=O)=O` as the molecule, how does the AC50 read?
Answer: 91 µM (active)

Question: How did the outcome turn out when `C=CCCCCCCCCCCCC` was run?
Answer: inactive

Question: With `OCC(CO)n1cnc(-c2ccc(F)cc2)c1-c1ccnc(Oc2ccccc2)n1` as the molecule, how does the outcome read?
Answer: inactive

Question: `NC1CCCCC1` was tested. Which outcome did it give?
Answer: inactive

Question: With `CCCCC(CC)COC(=O)CCCCCCCC(=O)OCC(CC)CCCC` (stereo not given) as the molecule, how does the outcome read?
Answer: inactive

Question: How did the outcome turn out when `CC1(C)C(=O)NC(=O)N1CO` was run?
Answer: inactive

Question: With `CC(C)(O)c1ccc(CNC(=O)c2cccnc2Oc2ccc(F)cc2)cc1` as the molecule, how does the outcome read?
Answer: inactive

Question: How did the AC50 turn out when `COC(=O)[C@H]1[C@H]2C[C@@H]3c4[nH]c5cc(OC)ccc5c4CCN3C[C@H]2C[C@@H](OC(=O)c2cc(OC)c(OC)c(OC)c2)[C@@H]1OC` was run?
Answer: 42.2 µM (active)

Question: For `CC(C)OC(=O)C(C)(C)Oc1ccc(C(=O)c2ccc(Cl)cc2)cc1`, which outcome is on record?
Answer: inactive

Question: For `C/C=C/c1ccc(OC)cc1`, which outcome is on record?
Answer: inactive

Question: How did the outcome turn out when `O=C1CCCCC1` was run?
Answer: inactive

Question: How did the AC50 turn out when `Nc1nc(Cl)nc2c1ncn2[C@H]1C[C@H](O)[C@@H](CO)O1` was run?
Answer: 1.56 µM (active)

Question: `CCOCCOCCO` was tested. Which outcome did it give?
Answer: inactive
